# Assay results as given in PubChem BioAssay (NCATS).
# Inconclusive results are not listed. Unmarked numbers belong to inactive results. The source made the active and inactive calls. Calls follow the shape of the dose curve; as a rule, active = well fitted cell-killing curve with a large enough effect; inconclusive = small, poorly fitted or top-dose-only effect, or effect the other way; inactive = no such curve, though single readings can be large or run the other way.
# Test: Quantitative High-Throughput drug screen in 47 multiple myeloma cell lines against the NCATS MIPE library collection: Karpas417_ECACC cell viability assay (AID 1918961)
# Details: Karpas417 myeloma viability, CellTiter-Glo ATP luminescence, 48 h; viability (% of DMSO): at 45.8 µM (top of the series)
# From the text: PI: Beverly A. Mock Ph.D.
# Laboratory of Cancer Biology and Genetics,
# Center for Cancer Research, National Cancer Institute,
# National Institute of Health, Bethesda, Maryland
# Drug resistance and disease progression are common in multiple myeloma (MM) patients, underscoring the need for new therapeutic combinations. […] We hypothesized that effective combinations would reduce MYC expression and enhance p16 activity. […] These preclinical data identify potentially useful drug combinations for evaluation in drug-resistant MM and reveal potential mechanisms of combined drug sensitivity.
# Described herein is the primary MIPE qHTS used to cherrypick compounds. Validated compounds were then further tested for potential synergistic activiy.
# [1] Peat TJ, Gaikwad SM, Dubois W, Gyabaah-Kessie N, Zhang S, Gorjifard S, Phyo Z, Andres M, Hughitt VK, Simpson RM, Miller MA, Girvin AT, Taylor A, Williams D, D'Antonio N, Zhang Y, Rajagopalan A, Flietner E, Wilson K, Zhang X, Shinn P, Klumpp-Thomas C, McKnight C, Itkin Z, Chen L, Kazandijian D, Zhang J, Michalowski AM, Simmons JK, Keats J, Thomas CJ, Mock BA. Drug combinations identified by high-throughput screening promote cell cycle transition and upregulate Smad pathways in myeloma. Cancer Lett. 2023 Aug 1;568:216284. doi: 10.1016/j.canlet.2023.216284. Epub 2023 Jun 24. PMID: 37356470; PMCID: PMC10408729.
# SEQUENCE No. (e.g., 1, 2, 3, etc.); […] (e.g., Cells, Incubation, Reagent, etc.); VALUE and DESCRIPTION.
# 1; Cells; 5 uL; white, solid bottom 1536-well Greiner assay plate.
# 2; Compounds; 23 nL; Kalypsis pin tool (Wako USA) equipped with a 1536-well pin head to transfer to the assay plates.
# 3; Incubation; 48 hours; 37C incubation.
# 4; Reagent;5uL; CellTiter Glo (Promega).
# 5; Detector; 425V; Luminescence; Viewlux PerkinElmer.
# NOTES (numbers refer to Sequence numbers above)
# 1. The cell-based screening methods employed in this study were like those previously published. Briefly, the corresponding myeloma cell lines were screened in 1,536-well plates with 500 cells, 5-uL per well for inhibition of cell viability (assessed by measuring ATP levels with CellTiterGlo).
# 2. NCATS MIPE 4.0 library of approved and investigational drugs were added using the Kalypsis pin tool. Wells treated with DMSO only for 100% viability and media only wells for 0% viability were used as controls.
# 3. The assay plates were covered and incubated for 48 hours in a 37C, 5% CO2 incubator with controlled humidity.
# 4. After 48 hours, CellTilter-GloTM luminescent substrate mix (Promega) reagent was added to the assay plate and plates we incubated for 5 min at room temperature.
# 5. Signal was measured as median relative luminescence units on a ViewLux (PerkinElmer) multiplate reader.
# [1] Heske CM, Davis MI, Baumgart JT, Wilson K, Gormally MV, Chen L, Zhang X, Ceribelli M, Duveau DY, Guha R, Ferrer M, Arnaldez FI, Ji J, Tran HL, Zhang Y, Mendoza A, Helman LJ, Thomas CJ. Matrix Screen Identifies Synergistic Combination of PARP Inhibitors and Nicotinamide Phosphoribosyltransferase (NAMPT) Inhibitors in Ewing Sarcoma. Clin Cancer Res. 2017 Dec 1;23(23):7301-7311. doi: 10.1158/1078-0432.CCR-17-1121. Epub 2017 Sep 12. PMID: 28899971; PMCID: PMC6636827.
# Potency is read from the fitted curve at half-maximal effect.
Compound,Potency,viability (% of DMSO)
Cc1ccc(NC(=O)C2(c3ccc4c(c3)OC(F)(F)O4)CC2)nc1-c1cccc(C(=O)O)c1,46.9 nM (active),–
CN1CCN(c2ccc3nc(-c4c(N)c5c(F)cccc5[nH]c4=O)[nH]c3c2)CC1,8330 nM (active),–
CN(C1CCc2c(c3ccccc3n2CC(=O)O)C1)S(=O)(=O)c1ccc(F)cc1 (stereo not given),743 nM (active),–
COc1cc(=C2C=c3ccccc3=N2)[nH]c1=Cc1[nH]c(C)cc1C,16600 nM (active),–
O=C(CCCCCCNC(=O)c1cnc(N(c2ccccc2)c2ccccc2)nc1)NO,590 nM (active),–
CCC(=C(c1ccccc1)c1ccc(OCCN(C)C)cc1)c1ccccc1,14800 nM (active),–
O=C(O)c1ccc2c(c1)nc(Nc1cccc(Cl)c1)c1ccncc12,935 nM (active),–
CC(C)c1cc(-c2n[nH]c(=O)n2-c2ccc3c(ccn3C)c2)c(O)cc1O,16.6 nM (active),–
Cc1ccc(C(N)=O)cc1Nc1nccc(-c2cn(C(C)C)c3cnccc23)n1,2960 nM (active),–
CC[C@@H]1C(=O)N(C)c2cnc(Nc3ccc(C(=O)NC4CCN(C)CC4)cc3OC)nc2N1C1CCCC1,1870 nM (active),–
CNC(=O)c1nn(C)c2c1C(C)(C)Cc1cnc(Nc3ccc(N4CCN(C)CC4)cc3)nc1-2,833 nM (active),–
CCN1CCN(Cc2ccc(-c3cc4c(N[C@H](C)c5ccccc5)ncnc4[nH]3)cc2)CC1,8330 nM (active),–
CC[C@@H]1C(=O)N(C)c2cnc(Nc3ccc(C(=O)NC4CCC(N5CCN(CC6CC6)CC5)CC4)cc3OC)nc2N1C(C)C (stereo not given in full),3320 nM (active),–
O=C(c1ccc(Nc2nccc(-c3cc4ccccc4s3)n2)cc1)N1CCC(N2CCCC2)CC1,2090 nM (active),–
O=C(C=Cc1c(C(=O)O)[nH]c2cc(Cl)cc(Cl)c12)Nc1ccccc1,–,132%
O=C(C=Cc1cccc(S(=O)(=O)Nc2ccccc2)c1)NO,1080 nM (active),–
Cc1cc(Nc2cc(N3CCN(C)CC3)nc(Sc3ccc(NC(=O)C4CC4)cc3)n2)n[nH]1,7430 nM (active),–
C=C1C(=CC=C2CCC[C@]3(C)[C@@H]([C@H](C)C=C[C@H](C)C(C)C)CC[C@@H]23)C[C@@H](O)C[C@@H]1O,118 nM (active),–
COc1c(OCCCN2CCOCC2)ccc2c3n(c(=NC(=O)c4cnc(N)nc4)nc12)CCN3,8.1 nM (active),–
CNC(=O)c1cc(Oc2ccc(NC(=O)Nc3cc(C(C)(C)C)nn3-c3ccc4ncccc4c3)c(F)c2)ccn1,9350 nM (active),–

Compound,Potency,viability (% of DMSO)
COC(=O)[C@]12CCC(C)(C)C[C@@H]1[C@@H]1C(=O)C=C3[C@@]4(C)C=C(C#N)C(=O)C(C)(C)[C@@H]4CC[C@@]3(C)[C@]1(C)CC2,526 nM (active),–
COc1cc2c(cc1-c1c(C)noc1C)ncc1[nH]c(=O)n([C@H](C)c3ccccn3)c12,148 nM (active),–
CN1CC[C@@H](c2c(O)cc(O)c3c(=O)cc(-c4ccccc4Cl)oc23)[C@@H](O)C1,18.7 nM (active),–
Nc1nc(-c2nn(Cc3ccccc3F)c3ncccc23)nc(N)c1N1CCOCC1,–,86.8% (active)
CN[C@H]1CCc2cc(OC)c(OC)c(OC)c2-c2ccc(OC)c(=O)cc21,59 nM (active),–
CCC[C@H](NC(=O)C(C#N)=Cc1cccc(Br)n1)c1ccccc1,5900 nM (active),–
CC(C)c1ccc(Cn2ccc3c4c(N)nc(NC5CC5)nc4ccc32)cc1,10500 nM (active),–
O=c1c2ccccc2nc2n1CCc1c-2[nH]c2ccccc12,–,64.6%
C=CC(=O)Nc1cccc(Oc2nc(Nc3ccc(N4CCN(C)CC4)cc3OC)ncc2Cl)c1,–,4.75%
COc1cc(C(=O)NS(=O)(=O)c2ccccc2C)ccc1Cc1cn(C)c2ccc(NC(=O)OC3CCCC3)cc12,–,193%
CN1CCC(CNc2ccc3ncc(-c4cccc(OC(F)(F)F)c4)n3n2)CC1,10500 nM (active),–
C1=CCOCc2cc(ccc2OCCN2CCCC2)Nc2nccc(n2)-c2cccc(c2)OCC1,1660 nM (active),–
Cc1cc(CN2CCN(c3c(Br)cnc4nc(-c5ccc(N6CCN(C)CC6)cc5)[nH]c34)CC2)no1,–,210%
O=C(Nc1nc2cccc(-c3ccc(CN4CCS(=O)(=O)CC4)cc3)n2n1)C1CC1,1660 nM (active),–
CNC(=O)c1c(F)cccc1Nc1nc(Nc2cc3c(cc2OC)CCN3C(=O)CN(C)C)nc2[nH]ccc12,–,210%
Cc1ccc2nc(NC(=O)CSc3nc4c(c(=O)n3-c3ccccc3)SCC4)sc2c1,23500 nM (active),–
CC(C)CC(=O)Nc1n[nH]c2c1CN(C(=O)C1CCN(C)CC1)C2(C)C,526 nM (active),–
Nc1nc(Nc2ccc(S(N)(=O)=O)cc2)nn1C(=O)c1c(F)cccc1F,3320 nM (active),–
COc1cccc2nc(-c3cccs3)nc(NN3C(=O)C=C(C)C3=O)c12,52.6 nM (active),–
Cn1c2ccccc2c2c3c(c4c5ccccc5n(CCC#N)c4c21)CNC3=O,148 nM (active),–
